{"source": "PubChem BioAssay (Tox21)", "note": "Records with an inconclusive call do not appear. Values without a mark were called inactive. Activity calls are given as the source filed them. The call rests on the fitted dose curve; in most records, active means well fitted cell-killing curve with a large enough effect in the repeat runs; inconclusive means weak or mixed curves; inactive means flat fitted curve, though single readings scatter. On the % scale 0 is the no-effect control and ±100 the full control effect; potency means the concentration at half of the fitted maximal effect.", "data": [{"test": "qHTS RealTime-Glo MT Cell Viability Assay in HepG2 cells - 16 hour (AID 1224885); further: nearly all actives have a fitted effect of over 50% in size", "conditions": "RealTime-Glo luminescence; series mostly up to 76.8 µM; activity change, negative = cytotoxic: at the top concentration", "text": "U.S. Tox21 Program National Center for Advancing Translational Sciences [NCATS] NIH Chemical Genomics Center [NCGC] U.S. Environmental Protection Agency [EPA] National Institutes of Environmental Health Sciences [NIEHS] National Toxicology Program [NTP] U.S. Food and Drug Administration [FDA] Tox21 Assay Overview: Measure of cell viability is critical in the cell-base assay. Analysis of cell viability is necessary for the characterization of cell responses to cytotoxic drugs and environmental stress. A RealTime-Glo MT Cell Viability Assay to monitor cell viability in real time of continues cell culture during 40 hours of compound treatment was used to screen Tox21 10K library compounds in HepG2 cells. The RealTime-Glo MT Cell Viability Assay is a nonlytic, homogeneous, bioluminescent method to measure cell viability in real time using a simple, plate-based method. The assay involves adding NanoLuc luciferase and a cell-permeant prosubstrate to cells in culture. Viable cells reduce the proprietary prosubstrate to generate a substrate for NanoLuc luciferase. This substrate diffuses from cells into the surrounding culture medium, where it is rapidly used by the NanoLuc Enzyme to produce a luminescent signal. The signal correlates with the number of viable cells, making the assay well suited for cytotoxicity studies.\nTox21 Assay Protocol Summary: The mixture of HepG2 cell suspension and reagents were dispensed at 600cells/6 ul/well in 1536-well tissue culture treated black solid bottom plates using a Multidrop dispenser. After the assay plates were incubated at a 37 C/5% CO2 incubator for 5 hours, 23 nL of compounds dissolved in DMSO, positive and negative controls was transferred to the assay plate by a pintool work station. The plates were incubated at 37 C for 40 hours. The luminescence intensity were measured at 0h, 8h, 16h, 24h, 32h and 40h time points using ViewLux plate reader during compound treatment.", "values": [{"compound": "CCCCCCCCOC(=O)c1cc(O)c(O)c(O)c1", "Potency": "19.5 µM (active)"}, {"compound": "CCOC(=O)[C@H](O)[C@@H](O)C(=O)OCC", "activity change, negative = cytotoxic": "-1.96%"}, {"compound": "O=C1OCc2ccccc21", "activity change, negative = cytotoxic": "-0.119%"}, {"compound": "Nc1cc([N+](=O)[O-])cc(Cl)c1O", "activity change, negative = cytotoxic": "-4.47%"}, {"compound": "Cc1cc(F)ccc1-c1cc(N2CC[C@@H](O)[C@H]2CO)ncc1N(C)C(=O)C(C)(C)c1cc(C(F)(F)F)cc(C(F)(F)F)c1", "Potency": "38.3 µM (active)"}, {"compound": "CC(Cc1ccc(O)c(O)c1)C(C)Cc1ccc(O)c(O)c1", "note": "(stereo not given)", "Potency": "43.6 µM (active)"}, {"compound": "CCCCCCCC/C=C\\CCCCCCCC(=O)N(CCO)CCO", "activity change, negative = cytotoxic": "-20.2%"}, {"compound": "CCOC=C(C(=O)OCC)C(=O)OCC", "activity change, negative = cytotoxic": "-1.15%"}, {"compound": "Cc1ccc(C2OC[C@@H]3OC(c4ccc(C)cc4)O[C@H]([C@H](O)CO)[C@@H]3O2)cc1", "note": "(stereo not given in full)", "activity change, negative = cytotoxic": "3%"}, {"compound": "CC/C(=C(/c1ccc(O)cc1)c1ccc(OCCN(C)C)cc1)c1ccccc1", "Potency": "28.8 µM (active)"}, {"compound": "O=[N+]([O-])c1ccc(CO)cc1", "activity change, negative = cytotoxic": "-2.87%"}, {"compound": "Nc1cc([N+](=O)[O-])ccc1Cl", "activity change, negative = cytotoxic": "0.762%"}, {"compound": "C[C@H]1O[C@@H](O[C@H]2CC[C@@]3(C)[C@H](CC[C@@H]4[C@@H]3C[C@@H](O)[C@]3(C)[C@@H](C5=CC(=O)OC5)CC[C@]43O)C2)C[C@H](O)[C@@H]1O[C@H]1C[C@H](O)[C@H](O[C@H]2C[C@H](O)[C@H](O[C@@H]3O[C@H](CO)[C@@H](O)[C@H](O)[C@H]3O)[C@@H](C)O2)[C@@H](C)O1", "activity change, negative = cytotoxic": "-15.3% [at 35.3 µM]"}, {"compound": "COc1cc2ncnc(Nc3cccc(Cl)c3)c2cc1OC", "activity change, negative = cytotoxic": "-11.4% [at 15.8 µM]"}, {"compound": "COc1cccc(-c2ccc(/C=C\\CN3CCCCCC3)cc2Cl)c1", "Potency": "43.4 µM (active)"}, {"compound": "C1=CCCC1", "activity change, negative = cytotoxic": "0.892%"}, {"compound": "Cn1c(=O)[nH]c2ncn(C)c2c1=O", "activity change, negative = cytotoxic": "-0.452%"}, {"compound": "Clc1cccc(Cl)n1", "activity change, negative = cytotoxic": "1.38%"}, {"compound": "O=c1cc[nH]cc1", "activity change, negative = cytotoxic": "6.23%"}, {"compound": "CN1CCN(c2ccccc2/C=C2\\SCCN(c3ccc(Cl)c(Cl)c3)C2=O)CC1", "Potency": "43.6 µM (active)"}, {"compound": "CCC(=O)OC/C=C(\\C)CCC=C(C)C", "activity change, negative = cytotoxic": "2.59%"}, {"compound": "CCC1(C)C(=O)N(Cl)C(=O)N1Cl", "note": "(stereo not given)", "activity change, negative = cytotoxic": "0.347%"}, {"compound": "Cc1ccc2sc3cccc(C)c3c2c1", "activity change, negative = cytotoxic": "-1.69%"}, {"compound": "SC1CCCCC1", "activity change, negative = cytotoxic": "0.401%"}, {"compound": "Nc1cccnc1N", "activity change, negative = cytotoxic": "2.38%"}, {"compound": "c1ccc2occc2c1", "activity change, negative = cytotoxic": "7.78%"}, {"compound": "CN[C@H]1CC[C@@H](c2ccc(Cl)c(Cl)c2)c2ccc(S(N)(=O)=O)cc21", "Potency": "43.6 µM (active)"}, {"compound": "C=Cc1ccc(O)c(OC)c1", "activity change, negative = cytotoxic": "-2.47%"}, {"compound": "C=COCCCC", "activity change, negative = cytotoxic": "-6.32%"}, {"compound": "CCCCCCCCSCc1cc(C)c(O)c(CSCCCCCCCC)c1", "activity change, negative = cytotoxic": "7.06%"}, {"compound": "CCOC(=O)C1=NN(c2ccc(Cl)cc2Cl)C(C)(C(=O)OCC)C1", "note": "(stereo not given)", "activity change, negative = cytotoxic": "-5.52%"}, {"compound": "O=C(Nc1ccccc1)c1cc(Cl)ccc1O", "activity change, negative = cytotoxic": "-24.5%"}, {"compound": "CCCCCCCCc1ccc(Nc2ccc(CCCCCCCC)cc2)cc1", "activity change, negative = cytotoxic": "-4.84% [at 35.3 µM]"}, {"compound": "CCN(CC)c1ccc(C=O)cc1", "activity change, negative = cytotoxic": "-1.37%"}, {"compound": "Oc1cccc2c(O)cccc12", "activity change, negative = cytotoxic": "-2.31%"}, {"compound": "CC/C=C(\\C)C=O", "activity change, negative = cytotoxic": "0.226%"}, {"compound": "NCc1ccco1", "activity change, negative = cytotoxic": "-1.01%"}, {"compound": "O=C1CCCCCCCCCCCCCC1", "activity change, negative = cytotoxic": "-9.07%"}, {"compound": "O=C(O)C[C@H](O)C[C@H](O)/C=C/c1c(C2CC2)nc2ccccc2c1-c1ccc(F)cc1", "activity change, negative = cytotoxic": "0.557% [at 15.8 µM]"}, {"compound": "CC1=C(/C=C/C(C)=C/C=C/C(C)=C\\C(=O)O)C(C)(C)CCC1", "activity change, negative = cytotoxic": "-8.77%"}]}]}
